Laboratory results published in PubChem BioAssay AID504652 (National Center for Advancing Translational Sciences (NCATS), 2011).
Screen size: about 360,000 compounds; about 11,000 (3.1%) were called active. No stated cut-off is given here; in the data, active means activity change below about -30%; inactive means the rest. The list comes from a sample in which actives are over-represented; it also holds similar structures and randomly drawn compounds.

biological target: D(1A) dopamine receptor (Homo sapiens) (UniProt P21728); assay: Antagonist of Human D 1 Dopamine Receptor: qHTS; details: HEK293 TREx D1 cells, calcium flux, dopamine EC80; at 10 µM; hits give low values
Outline: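 Cells carrying a force-coupled, tetracycline-inducible human D1 receptor report calcium flux. Each well gets a 10 s baseline, compound with 180 s monitoring, then an EC80 dopamine stimulus with a second 180 s kinetic read.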
On the % scale 0 is the no-effect control and ±100 the full control effect.

Chain of D(1A) dopamine receptor (Homo sapiens) (P21728 whole entry, looked up): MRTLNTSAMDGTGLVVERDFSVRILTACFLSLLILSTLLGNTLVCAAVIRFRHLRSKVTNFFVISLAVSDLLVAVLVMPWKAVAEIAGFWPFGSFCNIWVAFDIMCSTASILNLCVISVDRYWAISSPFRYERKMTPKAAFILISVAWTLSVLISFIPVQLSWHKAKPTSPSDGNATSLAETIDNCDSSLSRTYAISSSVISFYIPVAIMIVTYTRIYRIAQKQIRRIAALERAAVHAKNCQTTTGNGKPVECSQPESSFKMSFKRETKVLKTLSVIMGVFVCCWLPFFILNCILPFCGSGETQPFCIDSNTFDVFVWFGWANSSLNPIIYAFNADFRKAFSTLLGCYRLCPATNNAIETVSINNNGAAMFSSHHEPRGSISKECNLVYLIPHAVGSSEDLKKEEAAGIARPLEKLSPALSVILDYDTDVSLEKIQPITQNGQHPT

SMILES	activity change, negative = inhibition
COc1ccc(CCNC(=O)c2ccccc2-c2ccccc2C(=O)O)cc1OC	0.57% (inactive)
CC(=O)Nc1c(C)nn(-c2ccccc2)c1N1CCC(C(=O)Nc2cc(Cl)ccc2C)CC1	-18.9% (inactive)
COc1ccc(NC(=O)Cn2c(=O)n(Cc3ccc(C(=O)NCc4ccccc4Cl)cc3)c(=O)c3ccccc32)cc1	-5.19% (inactive)
COc1ccc(C2=NC3(CCCCC3)N(CC(=O)Nc3ccc(C(C)C)cc3)C2=O)cc1	-5.42% (inactive)
O=C(c1ccc(F)c(S(=O)(=O)N2CCOCC2)c1)N(CCc1ccccc1)Cc1ccccc1	-39.2% (active)
CC(C)(C)C1CCc2c(sc(NC(=O)c3ccccc3F)c2C(=O)N2CCCCC2)C1 (stereo not given)	4.22% (inactive)
Nc1nc(COC(=O)CCC(=O)c2ccc(Cl)cc2)nc(Nc2ccccc2)n1	-34.3% (active)
CCCCc1ccc(S(N)(=O)=O)cc1	-32.1% (active)
O=C(Nc1ccccc1Cc1ccccc1)c1ccc2c(c1)SC1=NS(=O)(=O)CCN12	-30.1% (active)
Cc1cccc(C(=O)Nc2ccc(-c3nc4ncccc4o3)cc2C)c1	-4.33% (inactive)
Cc1ccccc1C(=O)N1CCN(c2ccc(NC(=O)c3cccs3)cc2)CC1	-61.2% (active)
CC1CCN(c2c(NCc3ccc(C(=O)NCc4ccccc4)cc3)c(=O)c2=O)CC1	-34.3% (active)
Brc1cccc(-c2nnn3c2nc(NC2CCCCC2)c2ccccc23)c1	11.9% (inactive)
CCOc1ccc(N(CC)S(=O)(=O)N2CCCC(C(=O)Nc3ccc(C(C)=O)cc3)C2)cc1 (stereo not given)	-25.1% (inactive)
O=C(Nc1ccc(F)cc1F)c1cnn(-c2ccc(F)cc2)c1-n1cccc1	1.78% (inactive)
Cc1cc(OCCN2CCCC2)ccc1C(C)C	-30% (active)
CCOc1ccc(NC(=O)N(CC(C)C)CC(C)C)cc1	-10.6% (inactive)
Cc1nc2nc(NCc3cccc(Br)c3)[nH]n2c(=O)c1Cc1ccccc1	-2.6% (inactive)
Fc1ccc2[nH]c3c(N4CCSCC4)ncnc3c2c1	-30.2% (active)
CCC1=Nc2cc(C(=O)NCCCN3CCOCC3)ccc2Sc2ccc(Br)cc21	11% (inactive)
Cc1nc2ccn(Cc3cccs3)c(=O)c2cc1C(=O)NCc1ccc(Cl)cc1	-27.7% (inactive)
Cc1ccn2c(Nc3ccc4c(c3)OCCO4)c(-c3ccc(C)s3)nc2c1	-15.7% (inactive)
Cc1ccc(-c2nnc(SCC(=O)NCc3ccccc3)nc2-c2ccc(C)cc2)cc1	-16.8% (inactive)

SMILES	activity change, negative = inhibition
COc1ccc(NC(=O)C2=NNC(=O)CC2)cc1S(=O)(=O)N1CCCCC1	-34.7% (active)
CC(C)(C)NCCCOc1ccc(Cl)cc1C(C)(C)C	-4.49% (inactive)
CCn1c(=O)cc(OCC(=O)Nc2cc(Cl)c(OC)cc2OC)c2ccccc21	1.43% (inactive)
O=C(Nc1ccc(OC(F)(F)F)cc1)C1CCCN(S(=O)(=O)c2ccc(Br)s2)C1 (stereo not given)	-19.1% (inactive)
COCCNCCOCCOc1cccc(OC)c1	12.6% (inactive)
CCCc1cc(C(=O)Nc2ccc(Cl)cn2)cs1	11% (inactive)
COc1ccc2c(C)cc(SCC(=O)NCC3CCCO3)nc2c1 (stereo not given)	-21.4% (inactive)
O=C(Nc1nnc(C2CC2)s1)c1ccccn1	-8.58% (inactive)
O=S(=O)(Nc1cccc2cccnc12)c1cccc2cccnc12	-7.95% (inactive)
CCc1ccc(C(=O)COC(=O)c2ccco2)cc1	3.84% (inactive)
C=C1c2cc(CC)ccc2NC(=O)N1c1ccc(C)cc1	-37.2% (active)
O=S(=O)(NCC1CC1)c1ccc(F)c(Cl)c1	-3.94% (inactive)
CCOc1cc2[nH]c(=O)n(Cc3ccc(C(=O)NCCN(CC)CC)cc3)c(=O)c2cc1OCC	5.18% (inactive)
CN(C)c1ccc(C(=O)NCC(=O)OC(C(=O)Nc2cc(C(F)(F)F)ccc2Cl)c2ccccc2)cc1 (stereo not given)	-15.1% (inactive)
CCCCSc1ncnc2c1sc1nc(N3CCOCC3)c3c(c12)CCCC3	3.48% (inactive)
CCSc1nsc(NC(=O)Nc2cccc(C(C)=O)c2)n1	-35% (active)
CCOc1ccc(OCC)c(NS(=O)(=O)c2ccc3[nH]c(=O)ccc3c2)c1	-7.27% (inactive)
CC1=C(C(=O)OCc2ccc(C)cc2)C(c2ccccc2Cl)CC(=O)N1 (stereo not given)	-1.32% (inactive)
COc1ccc(-c2noc(CSc3nc(C)cc(=O)[nH]3)n2)cc1OC	12.5% (inactive)
CCOC(=O)c1ccc(NC(=O)CC2C(=O)N(c3cccc(OC)c3)C(=O)N2C2CCCCC2)cc1 (stereo not given)	-8.12% (inactive)
CCn1cc(C(=O)N2CCN(c3cc(Cl)ccc3C)CC2)c(=O)c2cc(S(=O)(=O)N3CCCC3)ccc21	-6.15% (inactive)
O=C(COC(=O)C1CC2C=CC1C2)Nc1ccccc1 (stereo not given)	-18.1% (inactive)
CCOC(=O)c1ccc(NC(=O)Cn2cc(S(=O)(=O)Cc3ccccc3F)c3ccccc32)cc1	16.6% (inactive)

SMILES	activity change, negative = inhibition
COc1cccc(NC(=O)Cn2c(=O)cc(C)c3c(C)nn(-c4cccc(F)c4)c32)c1	11.7% (inactive)
Cc1ccc(Cl)cc1N1CCN(S(=O)(=O)c2cc3[nH]c(=O)c(=O)[nH]c3cc2C)CC1	1.65% (inactive)
N#Cc1nc(-c2ccc(OCc3ccccc3)cc2)oc1NCCCN1CCOCC1	-46.5% (active)
CCc1ccc(NC(=O)CN2C(=O)C(c3ccccc3)=NC23CCCCCC3)cc1	-6.53% (inactive)
CCCCN1C(=O)c2[nH]nc(-c3ccccc3O)c2C1c1cccc(OCc2ccccc2)c1 (stereo not given)	6.88% (inactive)
Cc1cc(C(F)(F)F)c(C#N)c(SCC(=O)NC2CC2)n1	-10.9% (inactive)
Cc1ccc(NC(=O)c2ccc(CN3CC(=O)N4CCCCC4C3=O)cc2)c(Cl)c1 (stereo not given)	1.45% (inactive)
CCOc1ccccc1NC(=O)CN1CCCN(Cc2cccc(Cl)c2)S1(=O)=O	2.3% (inactive)
O=C1C(C=NCC2CCCO2)=C(O)c2ccccc21 (stereo not given)	-0.787% (inactive)
Cc1ccc(S(=O)(=O)NCCC(=O)NCc2ccc(Cl)cc2)cc1C	-35.7% (active)
O=C(Nc1c2c(nn1-c1cccc(Cl)c1)CS(=O)(=O)C2)c1cccs1	-16.2% (inactive)
CC(C)(CCl)C(=O)Nc1ccc(Sc2ccc(F)cc2)cc1	-27.2% (inactive)
Cc1ccc(CCNC(=O)C2CCN(c3nnc(-n4cccc4CNc4ccc(C)cc4)s3)CC2)cc1	-30% (active)
O=S(=O)(Nc1ccccc1Br)c1cccs1	11.5% (inactive)
Nc1cccc(-c2cc(-c3ccccc3)nc(-c3cccc(N)c3)n2)c1	-35% (active)
COc1ccccc1C(=O)Nc1ccnn1C1CCN(Cc2cnn(C)c2)CC1	1.08% (inactive)
Cc1cc2oc(C(=O)N(Cc3ccc(Cl)cc3)Cc3ccco3)c(C)c2cc1Cl	-1.03% (inactive)
CCC(=O)N1c2ccccc2CC1C(=O)N1CCN(c2ccccc2)CC1 (stereo not given)	-1.25% (inactive)
COc1ccc(Nc2ncc(C(=O)Nc3cc(C)ccc3OC)c3ccccc23)cc1	-5.45% (inactive)
Cc1ccc(C)c(Cn2c(C(=O)O)c(CNCc3cccs3)c3ccccc32)c1	57.2% (inactive)
CC1(C)CN=C(N2CCN(c3ncnc4sc5c(c34)CCCC5)CC2)S1	-2.14% (inactive)
COc1cccc(NC(=O)N(Cc2cn(C)c3ccccc23)C2CCCCCC2)c1	17.7% (inactive)
CCOc1ccc(CNC(=O)CCc2c(C)nn(-c3ccc(N4CCCCC4)nn3)c2C)cc1	-12.9% (inactive)

SMILES	activity change, negative = inhibition
CC(NC(=O)Nc1ccccc1)c1ccccc1 (stereo not given)	5.33% (inactive)
CCC(C)c1ccc2oc(-c3ccc(NC(=O)c4cc5ccccc5o4)cc3)nc2c1 (stereo not given)	-6.42% (inactive)
CCOc1ccc(N(CC)C(=O)C2CCN(S(=O)(=O)c3cccc4nonc34)CC2)cc1	-22% (inactive)
Cc1ccc(NC(=O)CCNC(=O)c2ccc([N+](=O)[O-])cc2)cc1S(=O)(=O)N1CCOCC1	4.33% (inactive)
O=C(Nc1cc(Cl)cc(Cl)c1)c1ccc2c(c1)N(Cc1cccc(Cl)c1)C(=O)c1ccccc1S2=O (stereo not given)	-24% (inactive)
COc1ccc(CNC(=O)c2ccc3c(c2)nc2n3CCOC2)c(OC)c1	1.06% (inactive)
CN(C)CCOC(=O)C(c1ccccc1)C1(O)CCCC1 (stereo not given)	-42.6% (active)
O=C(OCc1cc(=O)n2ccsc2n1)C1(c2ccc(Cl)cc2)CC1	5.81% (inactive)
CCOC(=O)c1ccc(NC2=CC(c3ccc(OCC)cc3)N(c3ccc(C(=O)OCC)cc3)C2=O)cc1 (stereo not given)	-6.51% (inactive)
Cc1cc(C)cc(NC(=O)CCCc2nc(-c3ccccc3Cl)no2)c1	5.87% (inactive)
O=C(NCc1ccco1)c1ccc(NS(=O)(=O)c2cccc([N+](=O)[O-])c2)cc1	-51.9% (active)
COc1ccc(-n2nc(C(=O)NCCc3ccc(Cl)cc3)c3c4ccccc4n(C)c3c2=O)cc1Cl	-3.18% (inactive)
CCOc1ccc(C(=O)/C=C/c2cn(CC(O)CN3CCCCCC3)c3ccccc23)cc1 (stereo not given)	-35% (active)
CCN1CCCC1CNC(=O)c1cc2c(=O)n(C)c3ccccc3c2n1C (stereo not given)	-10.7% (inactive)
COc1cccc(CNC(=O)C2CCC(CNS(=O)(=O)c3cccs3)CC2)c1 (stereo not given)	-1.65% (inactive)
COCCNC(=O)c1snc2ccc(Cl)cc12	-34.4% (active)
CCN(Cc1ccccc1)S(=O)(=O)c1cc(C(=O)O)ccc1OC	27.7% (inactive)
COc1cccc(CNS(=O)(=O)c2ccc3c(c2)CC(C)N3C(C)=O)c1 (stereo not given)	-35% (active)
Cc1ccccc1OCC(=O)NNC(=O)c1ccc(-n2cncn2)c([N+](=O)[O-])c1	-67.1% (active)
O=C1C(=O)N(CCCO)C(c2ccccc2)/C1=C(\O)c1ccc(Br)cc1 (stereo not given)	-7% (inactive)
O=C(O)c1ccc(Nc2nc(-c3ccccc3)c3cc(Br)ccc3n2)cc1	-12.9% (inactive)
